± gives the uncertainty stated by the source.
Each molecule was assayed on FLX1 (assay: cell viability z-score within plate (CellTiter-Glo), mean of 3 biological replicates; higher = higher viability relative to plate (less growth inhibition)). Conditions: 2 µM; time (hr): 120.
Experimental: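 FLX1 fibrolamellar carcinoma cells (DNAJB1-PRKACA fusion), 600 cells/well in 384-well plates, treated with a Selleck kinase inhibitor library (L1200) at 2 uM for 5 days (120 hr); viability by CellTiter-Glo. A z-score was computed within each plate and averaged over three biological replicates.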
With COc1ccc2c(Oc3ccc(NC(=O)c4c(C)n(CC(C)(C)O)n(-c5ccccc5)c4=O)nc3)ccnc2c1 the “cell viability z-score within plate” value was 0.446 ± 0.46. In the case of CO[C@H]1C[C@@H]2CC[C@@H](C)[C@@](O)(O2)C(=O)C(=O)N2CCCC[C@H]2C(=O)O[C@H]([C@H](C)C[C@@H]2CC[C@H](n3cnnn3)[C@H](OC)C2)CC(=O)[C@H](C)/C=C(\C)[C@@H](O)[C@@H](OC)C(=O)[C@H](C)C[C@H](C)/C=C/C=C/C=C/1C [Zotarolimus(ABT-578)], the “cell viability z-score within plate” value is reported as 0.264 ± 0.45. With CNC(=O)Nc1ccc(-c2nc(N3CC4CCC(C3)O4)c3cnn(C4CCC5(CC4)OCCO5)c3n2)cc1 the “cell viability z-score within plate” value was 0.631 ± 0.77. O=C(NC1CCNCC1)c1n[nH]cc1NC(=O)c1c(Cl)cccc1Cl was tested, and the “cell viability z-score within plate” value was -0.72 ± 0.28. In the case of COc1cc(Nc2ncc(F)c(Nc3ccc4c(n3)NC(=O)C(C)(C)O4)n2)cc(OC)c1OC [R406 (free base)], the “cell viability z-score within plate” value is reported as 0.533 ± 0.55. For CN1CCN(C2CCN(C(=O)Nc3cc(Oc4ccc(NC(=O)C5(C(=O)Nc6ccc(F)cc6)CC5)c(F)c4)ccn3)CC2)CC1 [Golvatinib (E7050)], the “cell viability z-score within plate” value was 0.521 ± 0.14. CC(C)CC(=O)Nc1n[nH]c2c1CN(C(=O)C1CCN(C)CC1)C2(C)C was tested, and the “cell viability z-score within plate” value was 0.0889 ± 0.24. For Cc1ccc(Nc2nccc(N(C)c3ccc4c(C)n(C)nc4c3)n2)cc1S(N)(=O)=O [Pazopanib], the “cell viability z-score within plate” value was -0.34 ± 0.86. For C[C@H](Nc1ncnc2nc[nH]c12)c1cc2cccc(Cl)c2c(=O)n1-c1ccccc1 [Duvelisib (IPI-145, INK1197)], the “cell viability z-score within plate” value was 0.585 ± 0.95. In the case of COc1c(C)c(C(=O)c2ccc(N)c(C(=O)O)c2)n2ccccc12, the “cell viability z-score within plate” value is reported as 0.661 ± 0.44.

From the supplement of paper PMC9925115
